Shown are actives, neighbours in structure and some others; about 8% of the full set was active somewhere.
MCF10A rereplic = induces DNA re-replication in MCF 10a normal breast cells. MCF 10A DNA re-replication, Hoechst nuclear intensity, 48 h. Potency, µM (highest dose often 46.1 µM), for the others: top-dose activity, positive = re-replication, most hits filed as activators. 350,000 tested, 2.9% active. AID 624296; note: % of control where 0% means no effect; nearly all actives have a fitted effect of over 50% in size
KB-3-1 cytotox = KB-3-1 parental cell cytotoxicity; Potency, µM (doses to about 46.1 µM), hits mostly cytotoxic; KB-3-1 viability, CellTiter-Glo ATP luminescence, 72 h; 400,000 tested, 1.4% active; note: % is set by controls: 0 for no effect and ±100 for the full control effect; nearly all actives have a fitted effect of over 60% in size
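Parental KB-3-1 viability, qHTS format: 72 h compound exposure, 37 °C; CellTiter-Glo; media-only wells and DMSO plates as controls; concentration-effect fits on corrected data.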
HT1080NT lethal = kills 2HG-producing HT-1080-NT fibrosarcoma cells. HT-1080-NT fibrosarcoma viability, CellTiter-Glo ATP luminescence, 48 h. Potency, µM (top dose mostly 46.1 µM), inactives show at the highest dose activity, negative = less viability, most hits filed as cytotoxic. 360,000 tested, 1.6% active. AID 686970;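 note: NT is the 2HG producing partner of a matched IDH1 knockdown line; 0% = DMSO-treated cells and -100% = media-only wells without cells; nearly all actives have a fitted effect of over 55% in size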
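A 48-hour cytotoxicity screen used HT-1080-NT cells plated 2 hours before compound delivery. ATP-based CellTiter-Glo luminescence measured viability, normalized to DMSO and no-cell controls.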
SW480 rerep = DNA re-replication induction in SW480 cells | 340,000 tested, 1.8% active | SW480 DNA re-replication, Hoechst DNA content imaging, 48 h | Potency, µM (titrated, usually from 46.1 µM), inactives show at the top dose re-replication activation, actives largely listed as activators; note: % of control where 0% means no effect; nearly all actives have a fitted effect of over 55% in size
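Image-based read-out: total Hoechst fluorescence of nuclei (405 nm excitation, 500-530 nm emission), with hits raising the fraction of high-intensity nuclei. SW480 colon cells incubated 48 hr with compounds at 37 C.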
HT1080 IDH1KD tx = toxicity to HT-1080 IDH1 knockdown cells (counter line) | AID 686971 | HT-1080 IDH1 knockdown viability, ATP luminescence, 48 h | 360,000 tested, 2% active | Potency, µM (doses to about 46.1 µM), inactives show at the top dose activity, negative = toxicity, hits mostly cytotoxic;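 note: 0% = DMSO wells and -100% = cell-free medium wells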
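After a 2 h attachment period, IDH1KD HT-1080 cells took pin-transferred compound for 48 h at 37 °C; ATP-based luminescence after 10 min room-temperature reagent incubation reported viability.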
KB-V1 cytotox = kills drug-selected multidrug resistant KB-V1 cells; Potency, µM (highest dose often 46.1 µM), most hits filed as cytotoxic; KB-V1 MDR cells viability, CellTiter-Glo, 72 h; 400,000 tested, 3.4% active; note: % is set by controls: 0 for no effect and ±100 for the full control effect; nearly all actives have a fitted effect of over 60% in size
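KB-V1 cells (P-gp-expressing MDR subline of KB-3-1) in phenol-red-free DMEM with 10% FBS were exposed to library compounds over a concentration series for 72 h at 37 degrees C. Viability read by CellTiter-Glo luminescence; concentration-effect curves fitted after normalization.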
Active calls of the source: *; i = inactive; ? = inconclusive; / = no result shown; [ ] = remark or other dose. Calls come from the whole dose curve; as a rule, active = well fitted curve in the direction sought with a large enough effect; inconclusive = small, poorly fitted or top-dose-only effect, or another doubt; inactive = no such curve, though single readings can be large; an effect the other way counts as inactive or inconclusive. Potency is the fitted concentration of half-maximal effect.

SMILES	MCF10A rereplic	KB-3-1 cytotox	HT1080NT lethal	SW480 rerep	HT1080 IDH1KD tx	KB-V1 cytotox
Cc1cc(=O)n2nc(N(C)CC(=O)NCc3ccc(Cl)cc3)sc2n1	/	i	/	/	/	i
COC(=O)c1cccc(Nc2c(-c3ccc(O)c(OC)c3)nc3nc[nH]n23)c1	/	i	/	/	/	i
CCOc1ccc(OCc2ccc(C(=O)N3N=C(C(F)F)CC3(O)C(F)F)o2)cc1 (centres undefined)	1%	i	?	4%	?	16µM*
Cc1cccn2c(=O)c(C=O)c(N3CCCCCC3)nc12	?	i	-6%	-9%	?	15µM*
Fc1ccccc1-c1nc(N2CCCCC2)c2ccccc2n1	15%	?	10%	1%	-2%	13µM*
O=C(N/N=C/c1c[nH]c2ccccc12)C1COc2ccccc2O1 (centres undefined)	21µM*	5.8µM*	3.7µM*	?	5.8µM*	2.6µM*
O=C(N=Nc1c(O)[nH]c2ccccc12)c1cccc(S(=O)(=O)N2CCCCC2)c1	1%	i	3%	-4%	18%	i
CCOc1ccc(NC(=O)CN2C(C(=O)OC)=C(c3ccccc3)c3cc(Cl)ccc3S2(=O)=O)cc1	/	i	/	/	/	i
Cc1[nH]n(-c2nc(-c3ccc(Cl)cc3)cs2)c(=O)c1N=Nc1ccc(O)cc1	?	?	?	-1%	-24%	15µM*
COc1ccc(CC(N)c2csc(NC(=O)NCCc3ccccc3)n2)cc1 (centres undefined)	/	i	?	/	?	i
COCc1cc(=O)[nH]c(/N=C(\N)Nc2cccc(C)c2)n1	-184%[0.0737 µM]	i	-4%	6%	-1%	?
Cc1c(Cl)cccc1NC(=O)COC(=O)c1c2c(nc3ccccc13)CCN(Cc1ccccc1)C2	?	?	?	?	?	2.1µM*
CC(=O)c1c(C)[nH]c(C(=O)OCC(=O)Nc2ccc(Cl)cc2[N+](=O)[O-])c1C	4%	i	18µM*	-11%	-27%	?
COc1ccc(Cn2c(=N)c(C(=O)NC3CCCCC3)cc3c(=O)n4ccccc4nc32)cc1	4.1µM*	i	12%	4.6µM*	21%	i
COc1cccc(/C=N/Nc2c(Cl)cncc2Cl)c1O	?	i	?	-3%	?	i
CC(=O)OC1CCC2(C)C(CCC3C4CC=C(C(C)=O)C4(C)OC(=O)CC32)C1 (centres undefined)	/	23µM*	?	/	10µM*	?
COc1ccc(NS(=O)(=O)Cc2ccccc2)cc1OC	-1%	i	0%[9.24 µM]	1%	-20%	i
CC(C)c1ccc(C2c3c(-c4ccccc4O)n[nH]c3C(=O)N2Cc2ccncc2)cc1 (centres undefined)	/	i	/	/	/	?
O=C(c1ccc2c(=O)n3c(nc2c1)CCCCC3)N1CCN(C(c2ccccc2)c2ccccc2)CC1	?	?	18µM*	?	10µM*	?
O=C(NCCC1CCCCN1S(=O)(=O)c1ccccc1)C(=O)Nc1ccc(F)cc1F (centres undefined)	18µM*	?	-10%	?	-19%	?
CCC(C)C(=O)Nc1nccs1 (centres undefined)	2%	i	8%	1.5µM*	3%	i
COc1ccc(/C=N/Nc2nnc(-c3ccccc3)c(=O)[nH]2)cc1	?	5.2µM*	13µM*	18%	13µM*	13µM*
COc1ccccc1[C@@H]1C(c2cccc(Cl)c2)=NN(c2ccc(Br)cc2)[C@H]1C(=O)N1CCOC1=O	?	i	-2%	3.3µM*	1%	?
CCN(CC(=O)Nc1cc(C)on1)CC(=O)Nc1ccccc1C(F)(F)F	32%	i	-5%	28%	-10%	18µM*
CC(=O)C1=C(C)NC(SCC(=O)c2cc(Cl)ccc2Cl)=C(C#N)C1c1ccco1 (centres undefined)	?	i	?	?	?	i
COc1cc(Cl)c(C)cc1Nc1c2c(nc3ccccc13)CCC2	/	4.1µM*	/	/	/	i
CN1CCN(C(=O)/C(=C\c2ccccc2)c2ccccc2)CC1	-8%	i	-3%	17%	-10%	i
